Data reported in PubChem BioAssay (Tox21).
“And” between values parts separate entries of the source, which are not always exact repeats. Equal values may be shown once. Results filed as inconclusive are left out. The source holds several records for some structures; these can differ, active in one and inactive in another. The source made the active and inactive calls. Unless noted, calls come from the whole dose curve; as a rule, active = well fitted curve in the direction sought with a large enough effect in the repeat runs; inconclusive = weak or mixed curves; inactive = no such curve, though single readings can be large; an effect the other way counts as inactive or inconclusive.

What was measured:
[1] = qHTS assay to identify small molecule antagonists of the glucocorticoid receptor (GR) signaling pathway - cell viability counter screen (AID 720693); conditions: GR-bla HeLa viability, CellTiter-Glo luminescence, 18 h, with 5 nM dexamethasone present; series mostly up to 58.5 µM; note: nearly all actives have a fitted effect of over 55% in size; note: potency is the fitted concentration of half-maximal effect
[2] = qHTS assay for identifying genotoxic compounds that show differential cytotoxicity against isogenic chicken DT40 cell lines with known DNA damage response pathways - wild type cell line (AID 743012); conditions: DT40 wild type chicken cells viability, CellTiter-Glo, 40 h; series mostly up to 68.4 µM; note: nearly all actives have a fitted effect of over 60% in size; note: potency is the fitted concentration of half-maximal effect
Summary of the method: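 Luminescent ATP viability signal (CellTiter-Glo, 30 min RT) recorded after wild type DT40 cells were incubated with compounds for 40 h at 37 C/5% CO2.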

[3] = qHTS assay for identifying genotoxic compounds that show differential cytotoxicity against isogenic chicken DT40 cell lines with known DNA damage response pathways - Rev3 mutant cell line (AID 743014); conditions: chicken DT40 Rev3-/- viability, CellTiter-Glo, 40 h; series mostly up to 68.4 µM; note: nearly all actives have a fitted effect of over 55% in size; note: potency is the fitted concentration of half-maximal effect
[4] = qHTS assay for identifying genotoxic compounds that show differential cytotoxicity against isogenic chicken DT40 cell lines with known DNA damage response pathways - Rad54/Ku70 mutant cell line (AID 743015); conditions: DT40 Rad54/Ku70 mutant viability, CellTiter-Glo, 40 h; series mostly up to 66.8 µM; note: nearly all actives have a fitted effect of over 60% in size; note: potency is the fitted concentration of half-maximal effect
[5] = qHTS assay to identify small molecule antagonists of the androgen receptor (AR) signaling pathway - cell viability counter screen (AID 743033; note: nearly all actives have a fitted effect of over 45% in size; note: potency is the fitted concentration of half-maximal effect); conditions: AR-bla HEK293 viability, CellTiter-Glo luminescence, 16 h; series mostly up to 58.5 µM
[6] = qHTS assay to identify small molecule antagonists of the thyroid receptor (TR) signaling pathway - cell viability counter screen (AID 743064); conditions: GH3.TRE-Luc viability, CellTiter-Fluor, 24 h; series mostly up to 70.3 µM; note: nearly all actives have a fitted effect of over 50% in size; note: potency is the fitted concentration of half-maximal effect
Summary of the method: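 Same-well viability check: GH3.TRE-Luc cells stimulated with 1 nM T3 alongside test compound for 23.5 h, followed by CellTiter-Fluor fluorescence.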

[7] = qHTS assay to identify small molecule antagonists of the thyroid receptor (TR) signaling pathway (AID 743065); conditions: GH3.TRE-Luc, T3-stimulated luciferase inhibition, 23.5 h; series mostly up to 70.3 µM; note: nearly all actives have a fitted effect of over 55% in size; note: potency is the fitted concentration of half-maximal effect
Summary of the method: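 Antagonism measured as loss of luciferase signal in GH3 cells stably carrying a TRE-luciferase reporter, co-treated with compound and T3 (1 nM final) for 23.5 h at 37 C. Viability was read in the same well by CellTiter-Fluor.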

[8] = target: Estrogen receptor (Homo sapiens) (UniProt P03372); experiment: qHTS assay to identify small molecule antagonists of the estrogen receptor alpha (ER-alpha) signaling pathway (AID 743069; active = well fitted curve in the direction sought with a large enough effect in the signal ratio in the repeat runs, not every such curve was filed as active; the % refers to the signal ratio); conditions: HEK293 ER-alpha-UAS-bla, beta-lactamase ratio, antagonist mode; series mostly up to 69.4 µM
Summary of the method: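 Antagonist mode: compounds in DMSO were co-added with 17beta-estradiol to ER-alpha-bla HEK293 cells (2% charcoal-stripped serum) and left 18 h at 37C. Reporter inhibition was measured as FRET fluorescence after 2 h LiveBLAzer substrate at room temperature.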

[9] = target: Estrogen receptor (Homo sapiens) (UniProt P03372); experiment: qHTS assay to identify small molecule agonists of the estrogen receptor alpha (ER-alpha) signaling pathway (AID 743075; calls by dose curve;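 note: HEK293 GripTite cells with ER-alpha and UAS-driven beta-lactamase reporter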); conditions: HEK293 ER-alpha-UAS-bla, beta-lactamase FRET ratio, 18 h; series mostly up to 70.1 µM
[10] = qHTS assay to identify small molecule antagonists of the estrogen receptor alpha (ER-alpha) signaling pathway using the BG1 cell line - cell viability counter screen (AID 743081); conditions: BG1Luc4E2 viability, CellTiter-Fluor, 22 h; series mostly up to 70.3 µM;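 note: compound given together with 17beta-estradiol as the ER stimulus; nearly all actives have a fitted effect of over 45% in size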; note: potency is the fitted concentration of half-maximal effect
[11] = qHTS assay to identify small molecule antagonists of the androgen receptor (AR) signaling pathway using the MDA cell line - cell viability counter screen (AID 743041; note: nearly all actives have a fitted effect of over 45% in size; note: potency is the fitted concentration of half-maximal effect); conditions: MDA-kb2 viability, CellTiter-Fluor, 16 h, cells co-treated with R1881 androgen agonist; series mostly up to 70.3 µM
Summary of the method: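 Viability read by CellTiter-Fluor fluorescence in the same wells as the antagonist screen, added after 15.5 h of a 16 h, 37C exposure. Human breast carcinoma MDA-kb2 AR-luc cells, compounds co-dosed with agonist R1881.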

[12] = tested on: thyroid hormone receptor (rat, GH3 cells); experiment: qHTS assay to identify small molecule agonists of the thyroid receptor (TR) signaling pathway (AID 743066; calls by dose curve); conditions: GH3.TRE-Luc cells, TR agonist luciferase, 24 h; series mostly up to 83.9 µM
[13] = target: Androgen receptor (Homo sapiens) (UniProt P10275); experiment: qHTS assay to identify small molecule agonists of the androgen receptor (AR) signaling pathway using the MDA cell line (AID 743040; note: nearly all actives have a fitted effect of over 20% in size); conditions: MDA-kb2 AR-luc cells, MMTV luciferase, 16 h, stronger effect = higher value; series mostly up to 70.3 µM
Summary of the method: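 Luciferase agonist assay: 16 h compound exposure at 37C without CO2 in MDA-kb2 AR-luc cells, whose MMTV promoter responds to both AR and GR. Luminescence measured after 30 min room-temperature incubation with ONE-Glo.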

[14] = target: Androgen receptor (Homo sapiens) (UniProt P10275); experiment: qHTS assay to identify small molecule antagonists of the androgen receptor (AR) signaling pathway using the MDA cell line (AID 743042; note: nearly all actives have a fitted effect of over 55% in size); conditions: MDA-kb2 AR-luc, MMTV luciferase, R1881 antagonist, 16 h; series mostly up to 70.3 µM
Summary of the method: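 Antagonist mode: compounds plus R1881 agonist added to MDA-kb2 AR-luc cells, incubated 16 h at 37C. Luciferase reporter luminescence quantified, with multiplexed CellTiter-Fluor readout for cell viability.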

[15] = target: Aromatase (Homo sapiens) (UniProt P11511); experiment: qHTS assay to identify aromatase inhibitors (AID 743083); conditions: MCF-7 aro ERE, testosterone-driven ERE luciferase, 24 h; series mostly up to 70.3 µM; note: nearly all actives have a fitted effect of over 55% in size; note: potency is the fitted concentration of half-maximal effect
[16] = qHTS assay to identify small molecule antagonists of the estrogen receptor alpha (ER-alpha) signaling pathway - cell viability counter screen (AID 743074; calls by dose curve;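 note: HEK293 cells carrying ER-alpha-UAS-bla reporter stimulated with 17beta-estradiol; nearly all actives have a fitted effect of over 45% in size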; note: potency is the fitted concentration of half-maximal effect); conditions: ERalpha-bla HEK293 viability, CellTiter-Glo luminescence, 18 h; series mostly up to 69.4 µM
[17] = target: Estrogen receptor (Homo sapiens) (UniProt P03372); experiment: qHTS assay to identify small molecule agonists of the estrogen receptor alpha (ER-alpha) signaling pathway using the BG1 cell line (AID 743079); conditions: BG1Luc4E2 cells, ERE-luciferase agonist, 22 h; series mostly up to 70.3 µM; note: nearly all actives have a fitted effect of over 20% in size
[18] = qHTS assay to identify small molecule antagonists of the estrogen receptor alpha (ER-alpha) signaling pathway using the BG1 cell line (AID 743080; calls by dose curve;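 note: BG1 cells stimulated with 17beta-estradiol alongside compound; nearly all actives have a fitted effect of over 25% in size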; note: potency is the fitted concentration of half-maximal effect); conditions: BG1Luc4E2 ERE-luciferase antagonist mode, luminescence; activity change, negative = inhibition: at 70.3 µM (top of the series)
Summary of the method: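 Luminescence from a 4×ERE-luciferase reporter in BG1-Luc-4E2 cells served as read-out. Cells, pre-cultured 5 days in stripped-serum phenol-red-free medium, were exposed to compound with 17beta-estradiol co-stimulation for 21.5 h at 37 C.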

Measured: Potency
% is set by controls: 0 for no effect and ±100 for the full control effect.

Estrogen receptor (Homo sapiens), sequence (P03372 whole entry, looked up): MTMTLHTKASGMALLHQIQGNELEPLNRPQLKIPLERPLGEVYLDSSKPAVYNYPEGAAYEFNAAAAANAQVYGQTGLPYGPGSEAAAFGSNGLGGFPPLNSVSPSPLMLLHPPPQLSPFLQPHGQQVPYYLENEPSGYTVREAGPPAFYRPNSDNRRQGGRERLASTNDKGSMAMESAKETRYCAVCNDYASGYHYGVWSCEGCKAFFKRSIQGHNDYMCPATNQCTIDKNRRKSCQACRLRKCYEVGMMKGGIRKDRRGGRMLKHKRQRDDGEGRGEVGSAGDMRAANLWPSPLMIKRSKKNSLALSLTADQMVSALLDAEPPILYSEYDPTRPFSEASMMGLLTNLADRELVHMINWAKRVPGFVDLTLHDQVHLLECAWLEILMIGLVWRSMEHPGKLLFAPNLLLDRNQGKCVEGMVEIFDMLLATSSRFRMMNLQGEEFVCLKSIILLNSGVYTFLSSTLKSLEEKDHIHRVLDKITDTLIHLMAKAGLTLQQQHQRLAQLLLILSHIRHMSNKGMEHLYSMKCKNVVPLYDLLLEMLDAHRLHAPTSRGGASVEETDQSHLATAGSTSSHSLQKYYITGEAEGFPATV
Aromatase (Homo sapiens), sequence (P11511 whole entry, looked up): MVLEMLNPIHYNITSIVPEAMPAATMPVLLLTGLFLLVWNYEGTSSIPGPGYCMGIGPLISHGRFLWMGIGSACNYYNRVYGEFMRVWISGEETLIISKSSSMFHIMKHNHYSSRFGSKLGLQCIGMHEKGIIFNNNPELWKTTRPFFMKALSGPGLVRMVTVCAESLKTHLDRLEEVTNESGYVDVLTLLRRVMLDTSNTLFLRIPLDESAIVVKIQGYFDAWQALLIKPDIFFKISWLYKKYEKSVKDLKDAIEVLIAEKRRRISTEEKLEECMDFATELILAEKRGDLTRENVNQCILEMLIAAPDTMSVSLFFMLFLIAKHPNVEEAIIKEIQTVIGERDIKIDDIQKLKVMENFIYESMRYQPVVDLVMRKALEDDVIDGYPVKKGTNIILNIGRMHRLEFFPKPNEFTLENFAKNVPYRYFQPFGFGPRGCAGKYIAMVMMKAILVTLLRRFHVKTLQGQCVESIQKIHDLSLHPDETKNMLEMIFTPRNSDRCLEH
Androgen receptor (Homo sapiens), sequence (P10275 whole entry, looked up): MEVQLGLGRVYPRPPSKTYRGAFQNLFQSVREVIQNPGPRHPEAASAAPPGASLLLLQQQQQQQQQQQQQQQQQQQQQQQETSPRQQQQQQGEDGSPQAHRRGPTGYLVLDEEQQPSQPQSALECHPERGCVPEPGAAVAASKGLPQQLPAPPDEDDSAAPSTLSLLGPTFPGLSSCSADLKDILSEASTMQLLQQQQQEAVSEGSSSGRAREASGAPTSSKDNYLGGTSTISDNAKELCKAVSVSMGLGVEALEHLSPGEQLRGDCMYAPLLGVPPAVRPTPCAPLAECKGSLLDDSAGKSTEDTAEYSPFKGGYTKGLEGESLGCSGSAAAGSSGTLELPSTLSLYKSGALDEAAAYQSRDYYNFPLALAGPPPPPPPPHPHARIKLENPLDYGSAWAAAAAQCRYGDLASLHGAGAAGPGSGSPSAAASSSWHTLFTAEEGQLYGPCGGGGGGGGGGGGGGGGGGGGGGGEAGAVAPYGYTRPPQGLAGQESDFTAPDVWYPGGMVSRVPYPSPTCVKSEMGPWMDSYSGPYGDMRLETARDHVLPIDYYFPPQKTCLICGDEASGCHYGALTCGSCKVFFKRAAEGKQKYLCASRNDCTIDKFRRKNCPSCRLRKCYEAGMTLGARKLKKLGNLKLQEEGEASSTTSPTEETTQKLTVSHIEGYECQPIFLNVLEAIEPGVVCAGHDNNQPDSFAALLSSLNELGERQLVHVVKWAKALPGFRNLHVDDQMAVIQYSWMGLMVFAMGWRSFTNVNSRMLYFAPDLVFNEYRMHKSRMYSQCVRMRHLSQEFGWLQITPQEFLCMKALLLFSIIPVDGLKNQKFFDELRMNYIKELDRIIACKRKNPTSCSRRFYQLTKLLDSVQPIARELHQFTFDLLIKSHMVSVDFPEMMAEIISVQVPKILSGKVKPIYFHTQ

COc1ccc(OC(F)(F)F)cc1CN[C@H]1CCCN[C@H]1c1ccccc1
active: [2] 15.4 µM | [3] 30.6 µM | [4] 27.3 µM | [5] 49 µM | [6] 24.3 µM | [7] 24.3 µM
inactive: [1] | [8] | [9] | [10]

C1=CC2C3C=CC(C3)C2C1 (centres undefined)
inactive: [1] | [5] | [11] | [7] | [12] | [10]
active: [3] 47.7 µM

O=C(Nc1ncc([N+](=O)[O-])s1)c1cccs1
inactive: [13] | [14] | [12] | [8] | [9] | [15]
active: [1] 9.52 µM | [2] 23.7 µM | [3] 29.8 µM | [4] 26.6 µM | [7] 21.1 µM

CN(C)CCOC(C)(c1ccccc1)c1ccccn1 (centres undefined)
inactive: [1] | [2] | [3] | [4] | [5] | [11] | [16] | [10] | [15]

CC/C(=C(\c1ccccc1)c1ccc(OCCN(C)C)cc1)c1ccccc1
active: [5] 13.9 µM and 15.5 µM and 11.1 µM | [7] 8.63 µM [middle of 5 runs] | [16] 48.9 µM and 49.4 µM and 49 µM
inactive: [12] | [10]

Cc1cc(=O)oc2cc(O)ccc12
not listed: [6] | [7] | [13] | [14]
inactive: all other assays above

CC1(C)S[C@@H]2[C@H](NC(=O)[C@H](N)c3ccccc3)C(=O)N2[C@H]1C(=O)O
inactive: [1] | [2] | [3] | [4] | [5] | [11] | [16] | [10] | [15]

COc1ccc2cc(S(=O)(=O)N[C@H](CC(=O)N[C@H](Cc3ccc(CN4[C@H](C)CCC[C@@H]4C)cc3)C(=O)N(C)C(C)C)c3ccc4c(c3)OCO4)ccc2c1
inactive: [8]
active: [2] 7.28 µM | [3] 9.17 µM | [4] 5.16 µM | [5] 20.7 µM | [6] 2.58 µM | [7] 3.65 µM | [16] 52 µM | [10] 9.17 µM | [15] 46 µM

CN[C@H]1CC[C@@H](c2ccc(Cl)c(Cl)c2)c2ccccc21
active: [2] 5.96 µM | [3] 8.41 µM | [4] 7.5 µM | [5] 23.9 µM | [6] 9.44 µM | [7] 6.68 µM
inactive: [1] | [9] | [10]

CCc1nc(N)nc(N)c1-c1ccc(Cl)cc1
inactive and 55.3 µM (active): [15]
inactive: [1] | [11] | [12] | [8] | [9] | [10]
active: [2] 596 nM and 139 nM and 273 nM | [3] 668 nM and 196 nM and 109 nM | [4] 1.5 µM and 392 nM and 217 nM | [6] 62.1 µM | [7] 10.6 µM and 6.21 µM and 9.69 µM | [16] 7.02 µM | [18] 23.7 µM

Nc1ccc([N+](=O)[O-])cc1O
active: [3] 47.2 µM | [4] 55.5 µM | [11] 54.5 µM | [6] 36.4 µM | [7] 48.6 µM
not listed: [2] | [10] | [13] | [14] | [16]
inactive: all other assays above

COc1ccc(CN(CCN(C)C)c2ccccn2)cc1
inactive: [1] | [2] | [3] | [4] | [5] | [11] | [12] | [16] | [10]

O=C(O)CC(O)C(=O)O (centres undefined)
inactive: [1] | [2] | [3] | [4] | [5] | [11] | [6] | [16] | [10] | [15]

Cn1c(=O)c2c(ncn2C)n(C)c1=O
inactive: [1] | [2] | [5] | [6] | [16] | [10] | [15]
inactive and 49.2 µM (active): [3] | [4]

O=C1OC2(c3ccccc31)c1cc(Br)c(O)c(Br)c1Oc1c2cc(Br)c(O)c1Br
active: [11] 11.9 µM and 7.81 µM and 17.7 µM | [6] 6.68 µM and 5.53 µM and 7.91 µM | [10] 11.9 µM and 3.91 µM and 8.88 µM
not listed: [3] | [8] | [13] | [14]
inactive: all other assays above

CC(C)NCC(O)c1ccc(O)c(O)c1 (centres undefined)
inactive: [1] | [5] | [11] | [6] | [7] | [12] | [16] | [10] | [15]
active: [3] 61.1 µM
inactive and 61.1 µM (active): [2]

CCCCC(CC)C(=O)O (centres undefined)
inactive: [1] | [5] | [11] | [6] | [7] | [12] | [16] | [10] | [15]

NC(=O)c1cccnc1
not listed: [6] | [7] | [12] | [13] | [14]
inactive: all other assays above

O=CC(=O)c1ccccc1
not listed: [3] | [7] | [12] | [13] | [14]
inactive: all other assays above
